Molecules are shown by their SMILES. Screen size: about 360,000 compounds; about 1,300 (0.36%) were called active. The sample holds actives, similar compounds and a random draw of the others, so the mix is not that of the screen. A number with no mark means an inactive call. No stated cut-off is given here; in the data, active means inhibition above about 35% (passing the limit was not always enough); inactive means the rest.

This note sets out measurements from PubChem BioAssay AID588489 (Sanford-Burnham Center for Chemical Genomics, 2011).

The target of the test is Polyadenylate-binding protein 1 (Homo sapiens) (UniProt P11940). Briefly: inhibitors of PABP1 MLLE–PAM2 peptide binding, primary screen, biochemical, fluorescence polarization, FITC-PAM2, GST-MLLE (AID 588489).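 Further: plate controls were DMSO wells with GST-MLLE for no effect and wells lacking GST-MLLE protein for full effect.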 As to conditions: at 20 µM, stronger effect = higher value.
Sequence of Polyadenylate-binding protein 1 (Homo sapiens) (P11940 whole entry, looked up): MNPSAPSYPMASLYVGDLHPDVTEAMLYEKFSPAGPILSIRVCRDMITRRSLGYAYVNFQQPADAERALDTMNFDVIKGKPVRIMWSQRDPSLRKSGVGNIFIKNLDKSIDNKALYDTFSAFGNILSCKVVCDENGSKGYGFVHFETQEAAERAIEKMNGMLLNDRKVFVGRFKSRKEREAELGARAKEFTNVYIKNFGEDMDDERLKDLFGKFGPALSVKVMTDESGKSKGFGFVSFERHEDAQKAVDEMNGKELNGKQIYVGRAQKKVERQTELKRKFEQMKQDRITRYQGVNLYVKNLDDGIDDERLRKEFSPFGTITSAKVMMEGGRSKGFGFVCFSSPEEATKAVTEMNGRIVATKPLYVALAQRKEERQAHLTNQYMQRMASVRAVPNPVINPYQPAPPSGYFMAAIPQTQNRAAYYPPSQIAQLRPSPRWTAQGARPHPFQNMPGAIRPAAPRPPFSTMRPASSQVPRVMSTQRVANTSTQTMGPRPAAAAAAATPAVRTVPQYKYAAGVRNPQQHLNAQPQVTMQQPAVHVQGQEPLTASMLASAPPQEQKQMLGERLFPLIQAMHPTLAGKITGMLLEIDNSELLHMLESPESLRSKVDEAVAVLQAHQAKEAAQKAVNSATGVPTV
For `CC(=O)c1cnc(SCCN2C(=O)c3ccccc3C2=O)nc1C`, the inhibition was 4.46%.
Regarding `Cc1cccc(CC(=O)N2CCN=C2SCc2ccc([N+](=O)[O-])cc2)c1`, the inhibition was 40.2% (active).
For `COc1ccc(OC)c(C2N(c3ccccn3)C(=O)C3CCCN32)c1` (configuration not stated) the value was -4.22%; for `CCOC(=O)C1CCCN(S(=O)(=O)c2ccc3c(c2)C(C)(C)C(=O)N3C)C1` (configuration not stated), 0.52%; for `COc1cccc(C2SCC(=O)N2c2cccc(C)c2)c1OC` (configuration not stated), 20.4%.
For `COc1ccc(C)cc1NC(=S)N1CCOCC1` the value was -27.2%; for `COC(=O)C1=CN(c2ccc(F)c(F)c2)C=C(C(=O)OC)C1c1ccc([N+](=O)[O-])cc1`, 9.34%; for `O=C(Cc1ccc(Cl)cc1)NC(=S)Nc1ccccc1O`, 37.5% (active).
For `Cc1ccc(C)c(OCCC(=O)Nc2cccc(S(=O)(=O)N3CCCC3)c2)c1` the value was 10.9%.
With `CCCCCC1CCC(c2nnc(SCC(C)=O)o2)CC1` (configuration not stated), the inhibition was -9.06%.
In the case of `Cc1cc2nc(C)n(CCCNC(=O)Nc3ccccc3)c2cc1C` it was 4.6%.
In the case of `COc1ccc(Nc2cc(Cl)ccc2C(=O)O)cn1` it was 41.8% (active); in that of `Cc1cccc(-n2c(N)c(C(=O)N3CCN(C)CC3)sc2=S)c1`, 3.33%.
In the case of `COC(=O)c1ccccc1N=NNc1ccc([N+](=O)[O-])cc1` it was 18.6%; in that of `OC(c1ccc(Cl)cc1)C(CN1CCOCC1)c1ccccc1` (configuration not stated), -5.53%; in that of `O=C(CCC(=O)OCc1cccc(C(=O)Oc2ccccc2)c1)Nc1cccc2ccccc12`, 9.55%.
On to `O=C(c1ccc(Cn2cc([N+](=O)[O-])cn2)o1)N1CCCC1`, for which the inhibition was -7%.
For `O=C1c2ccccc2C(=O)N1CCc1nn[nH]n1`, the inhibition was -10.4%.
In the case of `O=C1CSC2=NCN(c3ccccc3)CN12` it was -6.21%; in that of `O=C(O)c1cscn1`, -3.08%; in that of `CCOc1ccc(NC(=O)CN(C)C(=O)Cc2sc(C)nc2-c2ccc(F)cc2)cc1OCC`, -16.1%.
In the case of `Cc1cccc(NC(=O)CSc2nc3c(c(=O)[nH]2)CCCC3)c1C`, the inhibition was -11.1%.
For `O=C(Nc1cc(S(=O)(=O)Nc2ccc(Cl)cc2)ccc1O)c1ccc(F)cc1F` the value was -7.73%; for `COc1ccc(NS(=O)(=O)c2ccc(F)cc2F)cn1`, -1.17%; for `CN(C)CCCNC(=S)N1CCN(c2nc(-c3ccccc3)cs2)CC1`, -128%.
For `CCOC(=O)CN1C(=O)C(O)(CC(=O)c2ccccn2)c2ccccc21` (configuration not stated), the inhibition was 11.1%.
For `COc1ccc(S(=O)(=O)N2CCSCC2)cc1` the value was 2.01%; for `CS(=O)(=O)N(CC(=O)N/N=C/c1ccccn1)c1ccc(Oc2ccccc2)cc1`, 1.62%; for `Cc1cc(C(F)F)n2nc(C(=O)Nc3ccc(S(=O)(=O)NC45CC6CC(CC(C6)C4)C5)cc3)nc2n1`, 0.98%.
For `COc1cc2c(cc1NC(=O)COC(=O)/C=C/c1ccccc1)oc1ccccc12` the value was 11%.
For `CCc1nc2cccnc2n1-c1ccc(C(=O)O)cc1` the value was 58.3% (active).
For the molecule `O=C(CC12CC3CC(CC(C3)C1)C2)Nc1ccc2c(c1)COC2=O`, the inhibition is 10.3%.
With `CCOc1ccc(Cn2c(SCCCCC#N)nc3c2c(=O)n(C)c(=O)n3C)cc1OCC`, the inhibition is 44% (active).
For the molecule `O=C(NC(=S)Nc1ncccn1)c1ccccc1Br`, the inhibition was 42.1% (active).
In the case of `CCCCC(=O)NC(c1ccc(OC)c(OC)c1)c1ccc2cccnc2c1O` (configuration not stated) it was 5.41%; in that of `CCOC(=O)CSc1nc(C)c(Oc2ccc(Cl)cc2Cl)c(=O)[nH]1`, -8.63%.
For `CCOC(=O)C(C)n1cnc2c(nnn2-c2cccc(OC)c2)c1=O` (configuration not stated) the value was 1.6%.
In the case of `O=S(=O)(c1ccc(F)cc1)N1CC=C(c2ccccc2)CC1`, the inhibition was -8.32%.
In the case of `COc1ccc(NS(=O)(=O)c2ccc(C)c(C(=O)NNC(=O)c3csc(N4CCOCC4)n3)c2)cc1` it was -13.1%.
In the case of `CC(NC(=S)Nc1ccc(OC(F)F)cc1)c1ccc(F)cc1` (configuration not stated) it was -13.4%; in that of `COc1cc(C(=S)N2CCOCC2)ccc1O`, 38.4% (active).
For the molecule `CCc1c(Nc2ccccc2C)nc(N)[nH]c1=O`, the inhibition was -2.64%.
In the case of `CNc1nccc(-c2ccc(Cl)cc2)c1C#N` it was 11.5%; in that of `O=C1c2ccccc2C2=Nc3ccccc3SC(c3ccccc3F)C12` (configuration not stated), -2.44%; in that of `Cc1ccccc1NC(=O)CSC(=O)c1ccccc1`, 44.4% (active).
In the case of `O=C(c1ccc(F)cc1)N1CCC(n2nnc3ccccc32)CC1` it was -6.3%.
For `COc1ccccc1-c1cc(NC(C)=O)c2ncc(-c3ccc(F)cc3)n2c1`, the inhibition is -10.4%.
Consider `COC(=O)N/N=C/c1ccc(-c2ccc(Cl)c(Cl)c2)o1`, for which the inhibition was 15.1%.
For `CC12CCC(C(=O)N3CCN(c4ncccn4)CC3)(c3nc4ccccc4nc31)C2(C)C` (configuration not stated) the value was 14.9%.
For `CCOC(=O)c1sc(=S)n(-c2cccc(OC)c2)c1N` the value was 40.5% (active); for `COc1ccc(C(C)(C)C)cc1NC(=O)CN(C)C1=NS(=O)(=O)c2ccccc21`, -40.4%.
In the case of `CCCCn1c(SCC(=O)NCCc2ccc(OC)c(OC)c2)nc2c1c(=O)n(C)c(=O)n2C` it was 4.31%; in that of `O=C(NCCC1CCCCN1S(=O)(=O)c1ccccc1)C(=O)NCC1CCCO1` (configuration not stated), 1.52%.
On to `Cc1cccc(NC(=O)CSC(N)=O)c1C`, for which the inhibition was 38.8% (active).
For `Cc1n[nH]c(=O)c2c(NC(=O)CSc3ccccc3F)oc(C)c12` the value was 25.1%.
For `CCOC(=O)N1CCN(C(c2cccnc2)c2ccc3cccnc3c2O)CC1` (configuration not stated) the value was 37.9% (active); for `CCOC(=O)CNc1nc(Cl)nc(Nc2ccc(OC)cc2OC)n1`, 1.38%.
In the case of `CCOC(=O)c1cc2sccc2n1Cc1ccc(C#N)cc1` it was -2.73%.
In the case of `O=C(NCc1cc(F)cc(C(F)(F)F)c1)C1CCC(=O)N(C2CCCC2)C1` (configuration not stated), the inhibition is 2.19%.
For `O=C(CSc1ccsc1[N+](=O)[O-])N1CCCCC1` the value was -4.37%; for `COC(=O)c1c(C)oc2ccc(N(C(=O)Oc3ccccc3)S(=O)(=O)c3ccccc3)cc12`, 9.28%; for `CCOC(=O)c1c(NC(=O)C2(C)Cc3ccccc3C(=O)O2)sc2c1CCCC2` (configuration not stated), 38.6% (active).
